About 2,500 (0.74%) of roughly 340,000 compounds were called active. This is one part of a sample in which actives are shown more often than they occur. Values without a mark were called inactive.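 How the source made its calls: active means inhibition above about 55% (limit read from the data); inactive means the rest.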
Test: Gli-Sufu pathway antagonists, primary screen, luciferase luminescence, Sufu-KO-LIGHT cells, uHTS (AID 588413);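 further: 0% = DMSO-treated cells and 100% = wells with medium but no cells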
Settings: Sufu-KO-LIGHT fibroblasts, Gli luciferase reporter luminescence; at 5 µM; hits give high values

| Compound | inhibition |
| --- | --- |
| COc1ccccc1N1CCN(Cc2cc(OC)c3c(c2)OCO3)CC1 | 60.1% (active) |
| O=C(O)c1ccc(N/N=C/c2ccc3ncccc3c2)cc1 | 67% (active) |
| Fc1ccc(CNc2nc3ccccc3n3nnnc23)cc1 | -6.79% |
| Cc1ccc(-n2ncc3c(=O)n(-c4ccc(C)c(C)c4)c(-c4ccco4)nc32)cc1 | 4.8% |
| CCN(Cc1cc2cc(C)ccc2[nH]c1=O)S(=O)(=O)c1ccccc1 | 0.68% |
| O=C(CNc1ccc(F)cc1F)NC(=O)NCc1ccco1 | -1.84% |
| O=C(NC(Nc1nc2ccc([N+](=O)[O-])cc2s1)(C(F)(F)F)C(F)(F)F)c1ccccc1 | 87.4% (active) |
| COc1ccc(CS(=O)/C(Cl)=C(/Cl)C(=O)Nc2ccc(OC)nc2)cc1 (stereo not given) | 68.1% (active) |
| COc1ccc(C(=O)OCC(=O)c2cc(C)n(CC3CCCO3)c2C)cc1[N+](=O)[O-] (stereo not given) | -7.49% |
| Cc1cc(NC(=O)c2cccc(N3C(=O)CCC3=O)c2)no1 | 98.8% (active) |
| c1ccc(-n2nnnc2N2CCOCC2)cc1 | 94.8% (active) |
| Cc1cc(C)c2nc(N3CCC(C(=O)NCCN4CCOCC4)CC3)sc2c1 | 42.9% |
| Cc1ccc(S(=O)(=O)N2CC(C)N(S(C)(=O)=O)C2)cc1 (stereo not given) | -2.13% |
| Cc1cccc(N2CC(C(=O)Nc3ccccc3N3CCCC3)CC2=O)c1C (stereo not given) | -3.8% |
| O=C(NCC(=O)N1CCCCCCC1)c1ccccc1Cl | -20.5% |
| COc1ccc(OC(C)C(=O)Nc2cccnc2)cc1 (stereo not given) | -1.18% |
| COc1cccc(/C=N/Nc2ccc(S(=O)(=O)Nc3ccccc3C(=O)O)cc2[N+](=O)[O-])c1O | 6.14% |
| COCCN(C(=O)COC(=O)Cc1cccc(OC)c1)c1c(N)n(Cc2ccccc2)c(=O)[nH]c1=O | -12.3% |
| Cc1nn(Cc2ccc(F)cc2)c(C)c1NC(=O)c1noc2c1CCc1ccccc1-2 | 6.19% |
| CNS(=O)(=O)c1ccc(NC(=O)C2CC(=O)N(c3ccc(Cl)cc3)C2)cc1 (stereo not given) | -4% |
| O=C(Nc1cc2c3c(c1)C1CCCC1CN3CC1CCCC21)c1ccc([N+](=O)[O-])cc1 (stereo not given) | 72.5% (active) |
| Cc1ccc(NC(=O)C(C)Sc2nnc(C3CC3)n2C2CC2)cc1S(=O)(=O)N1CCOCC1 (stereo not given) | 4.31% |
| OC(c1ccc(Cl)cc1)C(CN1CCOCC1)c1ccccc1 (stereo not given) | -27.6% |

| Compound | inhibition |
| --- | --- |
| COc1ccc(Cn2c(=O)cc(C)[nH]c2=S)cc1 | 8.5% |
| O=c1c2ccccc2nc2n1C(CSCc1ccccc1)CS2 (stereo not given) | 41.5% |
| Cc1ccc2c(=O)cc(C(=O)NCCc3ccc(S(N)(=O)=O)cc3)oc2c1C | -18.4% |
| CN(O)C(=S)c1ccccc1 | 82.7% (active) |
| Cc1ccc(C(=O)Nc2sc(Cc3ccc4c(c3)OCO4)c(C)c2C(N)=O)cc1 | -1.06% |
| O=C(O)CCCn1cc(NC(=O)COc2cccc(Cl)c2)cn1 | 62.4% (active) |
| COc1ccc(C2=NS(=O)(=O)N(C)C(C(=O)N3CCCCC3)=C2)cc1 | 14.7% |
| O=C(Cn1nnc(-c2ccccc2)n1)NC(=O)NC1CCCC1 | 0.46% |
| Cc1nn(C(C)C(=O)NCCC2=CCCCC2)c(=O)c2nn(-c3ccccc3)c(C)c12 (stereo not given) | 3.02% |
| COCCn1c(CN2CCC(Cc3ccccc3)CC2)nc2c1c(=O)n(C)c(=O)n2C | 66.7% (active) |
| COc1cc2ccccc2cc1C(=O)N1CCOCC1 | -5.57% |
| Cc1cc(C)c(C=NNc2nc3c([nH]2)c(=O)n(C)c(=O)n3C)c(C)c1 | 1.9% |
| N#CC(C#N)=CN=c1ccn(Cc2ccc(Cl)cc2Cl)cc1 | 57.1% (active) |
| CCc1c(C)nc2cc(C)[nH]n2c1=O | 75% (active) |
| CN1CCN(NC(=O)Nc2ccc(Br)cc2)CC1 | -5.05% |
| CCCCNCCS(=O)(=O)NCc1ccccc1 | -0.46% |
| CC(C)(C)c1ccc(OC2=CS(=O)(=O)c3ccccc32)cc1 | -36.6% |
| COc1ccccc1CCNC(=O)C(=O)NCCC1CCCCN1S(=O)(=O)c1cccs1 (stereo not given) | 55.6% (active) |
| CCOC(=O)C1CCCN(CCSc2ccc(C)cc2)C1 (stereo not given) | 21.1% |
| CC(C)c1ccc2c(c1)c(SC(C)(C)C)c(CC(C)(C)C(=O)O)n2Cc1ccc(Cl)cc1 | -0.1% |
| O=C(Nc1ccccc1C(=O)Nc1ccncc1)c1ccc([N+](=O)[O-])cc1 | -25.8% |
| NS(=O)(=O)c1cc(Cl)c(Cl)c(S(N)(=O)=O)c1 | -6.05% |
| CCc1ccc[n+](-c2nc([O-])sc2C=O)c1 | 6.64% |

| Compound | inhibition |
| --- | --- |
| COc1ccc(S(=O)(=O)Nc2ccccc2C(=O)N2CCCC2)cc1C | -10.7% |
| CNc1ccc(SC#N)cc1 | 60.3% (active) |
| CC1CCN(Cc2nc3c(c(=O)n(C)c(=O)n3C)n2CCc2ccccc2)CC1 | 0.83% |
| Cc1cc(C)nc(N/N=C/c2c(CO)cnc(C)c2O)n1 | 0.23% |
| Cc1ccc(-c2nc(CSCC(=O)NC3CCN(Cc4ccccc4)CC3)c(C)o2)cc1 | 67.4% (active) |
| CO/N=C/c1cn(-c2ccc(Cl)cc2)nn1 | -5.6% |
| CC(C)(C)c1ccc(C(=O)NCc2ccco2)cc1 | -4.01% |
| COc1ccc(C(=O)NC2CC(C)(C)Cc3c2cnn3-c2ccccc2C)o1 (stereo not given) | 3.2% |
| COc1ccc(F)cc1C(=O)C1CCCN(C(=O)CCc2ccccn2)C1 (stereo not given) | 12.7% |
| CCCCC(=O)Nc1ccc(C(=O)Nc2cc(C(F)(F)F)ccc2Cl)cc1 | 5.23% |
| O=C(c1snnc1-c1ccccc1)N1CCOCC1 | 9.83% |
| Cc1cccc(S(=O)(=O)N2CN(CC3CCCO3)c3nc4ccccc4nc32)c1 (stereo not given) | 31.4% |
| O=S(=O)(Nc1cc(S(=O)(=O)N2CCOCC2)ccc1N1CCCC1)c1cccs1 | 5.7% |
| CCC1([N+](=O)[O-])COC(c2ccc(C(C)C)cc2)OC1 (stereo not given) | -31.9% |
| Cc1nn(C(C)(C)C)c(OC(=O)CC(C)C)c1S(=O)(=O)c1ccccc1 | 12.6% |
| CN(C)S(=O)(=O)c1ccc(Cl)c(NC(=O)COC(=O)CC(NC(N)=O)c2ccc(Cl)cc2)c1 (stereo not given) | -2.2% |
| COc1cc(OC)nc(N/N=C(\c2ccccc2)c2ccncc2)n1 | 7.9% |
| Cc1ccc(C(=O)NC(=S)NCCN2CCOCC2)cc1 | -9.17% |
| CCOC(=O)C1CN(S(=O)(=O)c2ccc(OC)cc2)c2cc(Cl)ccc2O1 (stereo not given) | 21.4% |
| COCCn1c(CN(Cc2ccccc2)Cc2ccccc2)nc2c1c(=O)n(C)c(=O)n2C | 9.35% |
| O=C(N=C1SC2CS(=O)(=O)CC2N1c1cc(Cl)ccc1Cl)C1CC1 (stereo not given) | 6.54% |
| N#Cc1c(-c2ccccc2)nc(SCc2cccc(C(F)(F)F)c2)[nH]c1=O | 2.78% |
| CC(=O)Nc1ccc(S(=O)(=O)N(C)c2nc3ccccc3nc2Cl)cc1 | 1.9% |

| Compound | inhibition |
| --- | --- |
| c1ccc2c(c1)CSc1sccc1C2=C1CCNCC1 | 28.4% |
| CCOc1ccc(-n2c(O)c(/C=N/Nc3nc(C)cc(C)n3)c3ccccc3c2=O)cc1 | 61.7% (active) |
| CC(=O)NCC(=O)N(C)C(C(=O)Nc1ccc2c(c1)OCCO2)c1ccccc1 (stereo not given) | -14.5% |
| CN(CC(=O)NC(=O)Nc1ccccc1F)Cc1ccccc1 | -0.74% |
| Cc1ccsc1C(=O)OCC(=O)Nc1cccc(F)c1 | -43.7% |
| COc1cccc(-n2cc(C(=O)O)c3ccccc3c2=O)c1 | 59.2% (active) |
| CC(C)c1ccc(Cc2nnc(NCCCO)[nH]c2=O)cc1 | -3.48% |
| COc1ccccc1C(=O)Nc1ccnn1C1CCN(Cc2cnn(C)c2)CC1 | 8.85% |
| C=CCSc1nc2c(c(=O)[nH]1)C(C(C)C)C(C#N)=C(N)O2 (stereo not given) | -7.54% |
| CCN(CC(=O)Nc1cc(Cl)ccc1C)C(=O)CSCc1ccc(C)cc1 | 62.8% (active) |
| COCCCNC(=S)N1CCCC(c2nc3cc(C)c(C)cc3[nH]2)C1 (stereo not given) | 15.7% |
| COc1ccc(C(=O)NCC(=O)N/N=C/c2ccc([N+](=O)[O-])o2)cc1OC | -0.07% |
| CC(=O)c1cc2c(cc1NC(=O)CN1CCCCCC1)OCO2 | -2.2% |
| NC(=O)C1=C[C@@H](c2ccc3c(c2)OCO3)C[C@@H](OCCCCO)O1 | -4.81% |
| O=C1[C@@H](c2ccccc2)[C@@H](c2ccccc2)N1c1cccnc1 | 7.59% |
| COC(C[C@@H](O)C[C@H](O)[C@H](C)OCc1ccccc1)OC | 7.28% |
| COc1ccc(OC)c(CNC(=O)C2CCCN(c3nc4ccccc4o3)C2)c1 (stereo not given) | 1.69% |
| COC(=O)c1c(C)[nH]c(C(=O)NCCc2ccc(S(N)(=O)=O)cc2)c1C | -12.2% |
| CCc1ccc(-n2c(SCc3cc(=O)n4cc(Br)ccc4n3)nc3[nH]ncc3c2=O)cc1 | 5.99% |
| CC1=Nn2c(nnc2-c2ccccc2)SC1 | 5.28% |
| CC(C)=CCCC1(C)C=Cc2c(ccc3c2[nH]c2cc(O)c(C)cc23)O1 (stereo not given) | -3.46% |

Reference: PubChem BioAssay AID588413 (Sanford-Burnham Center for Chemical Genomics, 2011)
